Experimental data reported in PubChem BioAssay (NCATS).
Results filed as inconclusive are left out. Activity calls are given as the source filed them. Unless noted, calls follow the shape of the full dose curve.

Experiments:
[1] = qHTS for Inhibitors of the Functional Ribonucleoprotein Complex (vRNP) of Lassa (LASV) Arenavirus: LASV Primary Screen - GLuc reporter signal (AID 1347082; calls by dose curve; tested in HEK293 reporter line; also: nearly all actives have a fitted effect of over 60% in size)
[2] = qHTS for Inhibitors of the Functional Ribonucleoprotein Complex (vRNP) of Lassa (LASV) Arenavirus: Viability assay - alamar blue signal for LASV Primary Screen (AID 1347083; calls by dose curve; tested in HEK293 reporter line; also: nearly all actives have a fitted effect of over 80% in size)
[3] = qHTS for Inhibitors of the Functional Ribonucleoprotein Complex (vRNP) of Lymphocytic Choriomeningitis Arenaviruses (LCMV): Viability assay - alamar blue signal for LCMV Primary Screen (AID 1347085; calls by dose curve; tested in HEK293 reporter line; also: nearly all actives have a fitted effect of over 80% in size)
[4] = molecular target: Nucleoprotein (Lymphocytic choriomeningitis virus (strain Armstrong)) (UniProt P09992); assay: qHTS for Inhibitors of the Functional Ribonucleoprotein Complex (vRNP) of Lymphocytic Choriomeningitis Arenaviruses (LCMV): LCMV Primary Screen - GLuc reporter signal (AID 1347086); also: nearly all actives have a fitted effect of over 70% in size
Chain of Nucleoprotein (Lymphocytic choriomeningitis virus (strain Armstrong)) (P09992 whole entry, looked up): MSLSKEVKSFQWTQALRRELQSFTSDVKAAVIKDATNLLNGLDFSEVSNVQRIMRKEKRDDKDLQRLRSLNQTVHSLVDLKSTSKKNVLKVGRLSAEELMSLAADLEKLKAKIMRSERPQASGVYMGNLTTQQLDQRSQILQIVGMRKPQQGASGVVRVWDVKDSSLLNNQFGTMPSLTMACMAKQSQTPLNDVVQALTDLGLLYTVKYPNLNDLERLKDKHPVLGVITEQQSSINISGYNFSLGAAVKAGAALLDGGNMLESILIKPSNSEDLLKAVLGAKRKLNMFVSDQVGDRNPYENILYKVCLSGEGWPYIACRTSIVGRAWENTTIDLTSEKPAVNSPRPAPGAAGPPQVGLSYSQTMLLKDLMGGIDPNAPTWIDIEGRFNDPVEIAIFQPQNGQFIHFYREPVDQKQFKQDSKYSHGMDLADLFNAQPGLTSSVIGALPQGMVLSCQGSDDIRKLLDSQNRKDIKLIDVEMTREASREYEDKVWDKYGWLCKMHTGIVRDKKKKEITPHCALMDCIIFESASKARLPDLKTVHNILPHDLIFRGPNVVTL

[5] = qHTS for inhibitors of Rabies Virus screened against the NCATS CANVASS Library (AID 1347402)
[6] = Primary qHTS for inhibitors of SARS-S pseudo-typed particle cell entry (AID 1479145); also: nearly all actives have a fitted effect of over 45% in size
[7] = Primary qHTS for Huh7 cytotoxicity: counterscreen for inhibitors of MERS-S pseudotyped particle cell entry (AID 1479147); details: outcome: dose series up to 57.1 µM unless noted
[8] = Primary qHTS for inhibitors of MERS-S pseudo-typed particle cell entry (AID 1479149); also: nearly all actives have a fitted effect of over 60% in size
[9] = Primary qHTS for Vero E6 cytotoxicity: counterscreen for inhibitors of SARS-S pseudo-typed particle cell entry (AID 1479150); details: outcome: dose series up to 57.1 µM unless noted
[10] = Confirmatory qHTS to identify inhibitors of SARS-CoV-2 cell entry (AID 1645844); also: potency is read from the fitted curve at half-maximal effect; nearly all actives have a fitted effect of over 45% in size
Summary of the method: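 Luminescence from a luciferase reporter, read 48 hr after pseudotyped-particle addition, gives entry signal, normalised to spike-bearing PP wells and bald PP lacking fusion protein wells. Cells are Expi293F stably expressing human ACE2, compound-pretreated 1 hr.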

[11] = Cytotoxicity counterscreen for inhibitors of SARS-CoV-2 cell entry (AID 1645845); also: nearly all actives have a fitted effect of over 50% in size
Summary of the method: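 48 h compound treatment (after 1 h preincubation), HEK293-ACE2 cells, 37 C/5% CO2; ATP luminescence endpoint; normalized to cell wells and media blanks.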

[12] = Primary qHTS to identify inhibitors of SARS-CoV-2 cell entry (AID 1645846); details: activity change, negative = inhibition: at 57.1 µM (top of the series) unless noted; also: nearly all actives have a fitted effect of over 45% in size
Summary of the method: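 Inhibition of spike-mediated entry was scored in human ACE2-transfected Expi293F cells. Particles were MLV-pseudotyped with Wuhan-Hu-1 S carrying a 19-aa C-terminal deletion; signal was luciferase after two days, scaled between spike PP and fusion-protein-free PP.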

[13] = VSVG counterscreen qHTS to identify inhibitors of SARS-CoV-2 cell entry (AID 1645847); also: potency is read from the fitted curve at half-maximal effect; nearly all actives have a fitted effect of over 65% in size
Summary of the method: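 Luminescence from a luciferase reporter, normalised to bald particle and VSV-G pseudotyped particle wells, is the read-out. Cells are HEK293 expressing human ACE2, exposed to compound 1 h before a 48 h particle infection at 37 °C.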

O=c1cc(-c2ccc(O)c(O)c2)oc2cc(O[C@@H]3O[C@H](CO)[C@@H](O)[C@H](O)[C@H]3O)cc(O)c12
inactive: Potency [1] | Potency [2] | Potency [3] | Potency [4] | outcome [5]

CO[C@H]1C(=O)[C@]2(C)[C@@H](OC)C[C@H]3OC[C@@]3(OC(C)=O)[C@H]2[C@H](OC(=O)c2ccccc2)[C@]2(O)C[C@H](OC(=O)[C@H](O)[C@@H](NC(=O)OC(C)(C)C)c3ccccc3)C(C)=C1C2(C)C
-81.7%: activity change, negative = inhibition [12]
inactive: Potency [1] | Potency [2] | Potency [3] | Potency [4] | Potency [6] | outcome [7] | Potency [8] | outcome [9] | Potency [11]
active: Potency [10] 48.2 nM | Potency [13] 136 nM
